From PubChem
M1 antag: antagonists of rat M1 muscarinic receptor. P08482. CHO-M1 cells, Fluo-4 calcium, ACh EC80 antagonist mode; stronger effect = lower value. B-score at 10 µM. 64,000 tested, 3.4% active. AID 628;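 active = calcium fluorescence response, raw or row-and-column corrected B-score, differing from the plate sample mean either way at a set confidence level, mostly lower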
A340 absorber: absorbance at 340 nm. compound absorbance at 340 nm, fold over control. fold change at 10 µM. 65,000 tested, under 10 active;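 active = at 10 µM dose, initial 340 nm absorbance at least 2 fold that of control wells; inactive = change under 2 fold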;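 note: initial absorbance extrapolated from kinetic A340 decline of NADH oxidation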
M1 ag: activates the M1 muscarinic receptor; 64,000 tested, 3% active; CHO-M1 cells, Fluo-4 calcium fluorescence, agonist mode; stronger effect = higher value; B-score at 10 µM;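 active = fluorescence rise, raw or as B-score row- and column-corrected plate score, outside the 99.7% band of its plate's samples, either direction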
Fluor 339 460: intrinsic fluorescence of library compounds, ex339/em460 – biochemical, MLSMR library, data from DPM-DC assay, artefact control, profiling panel | compound autofluorescence, ex339/em460 nm, NADH buffer; stronger effect = higher value; 1 = no-compound wells, NADH background | fluorescence fold increase at 10 µM | 65,000 tested, 5.5% active | AID 709;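 active = at 10 µM, mean starting fluorescence two-fold or more over control wells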;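 note: signal is the first read of a kinetic run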
Htt clearance: compounds clearing mutant huntingtin protein; HeLa Exon1htt(103Q)mCFP, aggregate imaging; zero = plate's median compound well; inhibition, % at 1.5 µM; 47,000 tested, 0.42% active; AID 853;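 active = inhibition of aggregate fluorescence above about 70%, also judged a hit by eye on the cell image, limit read from the data, passing the limit was not always enough; inconclusive = no rule stated for this call; inactive = not judged a hit on image review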;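 note: cells exposed to compound for three days before fixation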
NADH enzymes: blocks coupling enzymes of NAD/NADH assays. coupled PK/LDH NADH assays, four targets. IC50, µM (series often up to 10 µM). 65,000 tested, 0.02% active. AID 774;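 active = single-dose screening hits from any of four coupled enzyme assays that gave an IC50 when retested across doses; inconclusive = no clear call, values can overlap the other calls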;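 note: the DPM-DC format reads NADH fluorescence rather than 340 nm absorbance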
M1 antag conf: M1 muscarinic receptor (rat) antagonism, confirmed; shares compounds with M1 antag; CHO-M1 cells, Fluo-4 calcium, ACh EC80 antagonism; stronger effect = lower value; calcium response (max-min fluorescence) at 10 µM; 1,700 tested, 43% active;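 active = calcium response below the same-plate mean of wells given acetylcholine alone at its 80%-effect dose, minus 3 SD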
mGluR4 antag: selectivity test for M1 antagonists: human mGluR4 receptor; fluorescence response (max-min) at 10 µM; CHO-mGluR4 calcium flux, Fluo-4 fluorescence, glutamate EC80; stronger effect = lower value; 1,700 tested, 0.9% active; shares compounds with M1 antag;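 active = fluorescence response below the plate's average for near-maximal glutamate wells, less 3 SD of those wells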;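 note: raw unnormalized fluorescence span taken in the window right after glutamate addition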
Large screens that a line does not name were inactive (follow-up assays come after a bar, where shown). Only some compounds are listed: those with a hit (about 9.3% of all), similar ones and a draw of the others.

O=C(COc1ccc2ccccc2c1)N1CCN(C2CCN(Cc3ccccc3)CC2)CC1	M1 antag -2.38 (no result: Htt clearance) | M1 antag conf inactive | mGluR4 antag inactive
CN1C(=O)C(Cc2cccc3ccccc23)C(=O)N(C)C1=O	Htt clearance inconclusive
CCCCn1c(O)c(C=Nc2c(C)n(C)n(-c3ccccc3)c2=O)c(=O)[nH]c1=O	M1 antag -2.52 | M1 antag conf inactive | mGluR4 antag inactive
COC(=O)c1ccc(CN2CCN(Cc3ccccc3)CC2)cc1	M1 antag -3.06 | M1 antag conf 428 | mGluR4 antag inactive
O=C(COc1ccccc1)N1CCN(C2CCCC2)CC1	none (no result: Htt clearance)
O=c1[nH]c(=O)n(-c2cccc3ccccc23)c(O)c1C=NCCCn1ccnc1	none (no result: Htt clearance)
CCCCCn1c(=O)c(C(=O)Nc2ccncc2)c(O)c2ccccc21	none (no result: Htt clearance)
CCCCCCn1c(=O)c(C(=O)Nc2c(C)n(C)n(-c3ccccc3)c2=O)c(O)c2ccccc21	M1 antag -8.01 (no result: Htt clearance) | M1 antag conf 167 | mGluR4 antag inactive
COc1ccc(CN2CCCCC2c2cccnc2)cc1C (configuration not stated)	M1 antag -5.38 | M1 antag conf 482 | mGluR4 antag inactive
O=C1C2CCN(CC2)[C@@H]1Cc1ccc2ccccc2c1O	M1 antag -4.56 | M1 antag conf 91.6 | mGluR4 antag inactive
CCCCNC(=O)Nc1ccc(C(O)(C(=O)OCC)C(F)(F)F)cc1 (configuration not stated)	none
CN1CCN(CCC(C#N)(c2ccccc2)c2ccccc2)CC1	M1 antag -17 (no result: Htt clearance) | M1 antag conf 16.2 | mGluR4 antag inactive
CC1CCC(NCCc2ccc3c(c2)OCO3)CC1 (configuration not stated)	M1 antag -5.22 | M1 antag conf 199 | mGluR4 antag inactive
CCCCn1c(O)c(C(C)=Nc2c(C)n(C)n(-c3ccccc3)c2=O)c(=O)[nH]c1=O	M1 antag -8.36 | M1 antag conf 326 | mGluR4 antag inactive
CCCCSP1(=S)NCCCO1 (configuration not stated)	none
CCN(CC)CCCN=Cc1c(O)n(-c2ccccc2F)c(=O)[nH]c1=O	M1 antag -2.29 (no result: Htt clearance) | M1 antag conf inactive | mGluR4 antag inactive
Oc1ccc(Cl)cc1CN1CCN(Cc2ccccc2)CC1	none (no result: M1 antag, A340 absorber, M1 ag, Fluor 339 460, NADH enzymes)
O=C1c2ccccc2C(=O)N1Cc1nc2ccccc2c(=O)n1-c1ccccn1	none
CCN(CC)CCCN=Cc1c(O)n(-c2cccc(C)c2C)c(=O)[nH]c1=O	none (no result: Htt clearance)
Cc1ccccc1-n1c(O)c(C=NCCN2CCOCC2)c(=O)[nH]c1=O	none
